The source of these data is PubChem BioAssay (NCI).

Some test systems named below: HCT-15 colon; HT29 colon; SNB-75 CNS; SNB-19 CNS; U251 CNS; PC-3 prostate; SK-MEL-5 melanoma; UACC-62 melanoma; SK-MEL-28 melanoma; LOX IMVI melanoma.
Assay in all cases: NCI-60 one-dose screen, 48 h (100 = growth as untreated, 0 = no growth, -100 = all killed)
What all share (details): 10 µM unless noted

The panel holds about 83,000 compounds, 20% with a hit somewhere; the sample as a whole holds those more often.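 Testing used 96-well plates and a 48-hour single-concentration exposure. Example: -40 means 40% of the starting cells died.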 Values without a mark were called inactive. Active and inactive are the calls of the source. How the source made its calls: active means growth percent below 10; inactive means the rest.

As to `ClCCN(CCCl)c1ccc(-n2cnc3c(Cl)ncnc32)cc1`, the growth with HCT-15 colon was -26.7% (active); with HT29 colon, 12.7%; in the test on SNB-75 CNS it was 26.1%; in the test with SNB-19 CNS, 79.2%; in the test on U251 CNS, 32.8%; in the test on PC-3 prostate, 64.1%. Besides, the growth in the test on SK-MEL-5 melanoma was 86.3%; in the test with UACC-62 melanoma, 31.5%; in the test with SK-MEL-28 melanoma, -10.5% (active).

As for `Cc1ccc(S(=O)(=O)C(Cl)(Cl)Cl)cc1`, the growth with HCT-15 colon was 100%; in the test on HT29 colon it was 89%; with SNB-75 CNS, 81.5%; with SNB-19 CNS, 102%; in the test with U251 CNS, 88.7%; with PC-3 prostate, 67.4%. For the same compound, the growth in the test on SK-MEL-5 melanoma was 99.9%; in the test on LOX IMVI melanoma, 98.3%; in the test on SK-MEL-28 melanoma, 107%.

In the case of `CN1CCCCC1C(C)(O)c1ccccc1` (stereo not drawn), the growth with HCT-15 colon is 100%; in the test on HT29 colon, 93.4%; in the test on SNB-75 CNS, 93%; with SNB-19 CNS, 107%; with U251 CNS it was 101%; with PC-3 prostate, 82.1%. Also, the growth with SK-MEL-5 melanoma was 104%; in the test on UACC-62 melanoma, 104%; in the test on SK-MEL-28 melanoma it was 105%.

`Cn1cc(-c2csc(-c3cn(CCCCN4CCCCC4)c4ccccc34)n2)c2cccnc21`: the growth is -74.9% (active) in the test with HCT-15 colon; -85.6% (active) in the test with HT29 colon; 53.1% in the test on SNB-75 CNS; -32.1% (active) in the test with SNB-19 CNS; -72.3% (active) with U251 CNS; 51.3% in the test on PC-3 prostate. Moreover, the results for the growth in the test with SK-MEL-5 melanoma, with LOX IMVI melanoma and in the test with SK-MEL-28 melanoma were -92.1% (active), -72.6% (active) and -79.2% (active), respectively.

As to `Cc1cc(N(CCCl)CCCl)ccc1/C=N\NC(=O)c1ccncc1`, the growth with HCT-15 colon was 88.9%; in the test on HT29 colon it was 98.3%; in the test with SNB-75 CNS, 87.1%; in the test with SNB-19 CNS it was 106%; in the test with U251 CNS, 90.5%; in the test with PC-3 prostate, 88.9%. Also, the figures for the growth in the test on SK-MEL-5 melanoma, in the test on UACC-62 melanoma and with SK-MEL-28 melanoma were 76.1%, 53.1% and 99.7%, respectively.

Turning to `O=C(O)C1C(C(=O)O)C2(Cl)C(Cl)=C(Cl)C1(Cl)C2(Cl)Cl.[Hg]` (stereo not drawn), the growth is 87% in the test with HCT-15 colon; 82.2% in the test with HT29 colon; 86.6% in the test on SNB-75 CNS; 96.9% with SNB-19 CNS; 44.7% in the test with U251 CNS; 76.2% with PC-3 prostate. Besides, the growth was 85.3% in the test with SK-MEL-5 melanoma, 85.2% in the test on LOX IMVI melanoma and 96.7% with SK-MEL-28 melanoma.

With `CC(C)(C)C(=O)OCOP(=O)(OCOC(=O)C(C)(C)C)C1CCCN(O)C1=O` (stereo not drawn), the growth is 7.4% (active) with HCT-15 colon; 2.01% (active) in the test with HT29 colon; 47.6% with SNB-75 CNS; 2.57% (active) with SNB-19 CNS; 2.06% (active) in the test on U251 CNS; 24.2% in the test on PC-3 prostate. Also, the growth with SK-MEL-5 melanoma is -13.5% (active); in the test on LOX IMVI melanoma it was 17.6%; in the test with SK-MEL-28 melanoma it was -23.8% (active).

Consider `O=C1C2C(C(=O)[N]1[Hg][c]1cccs1)C1(Cl)C(Cl)=C(Cl)C2(Cl)C1(Cl)Cl` (stereo not drawn), for which the growth in the test on HCT-15 colon is -76.8% (active); with HT29 colon, 8.75% (active); in the test on SNB-75 CNS it was 59.5%; with SNB-19 CNS, 51.5%; in the test on U251 CNS it was -67.6% (active); in the test with PC-3 prostate, 33.4%. Also, the growth with SK-MEL-5 melanoma was 24%; in the test with LOX IMVI melanoma it was -90.7% (active); in the test on SK-MEL-28 melanoma, -76.9% (active).

Turning to `Brc1ccc2c(c1)c(-c1nc(-c3c[nH]c4ncccc34)cs1)cn2CCN1CCOCC1`, the growth is 35.5% in the test on HCT-15 colon; 57.8% in the test with HT29 colon; 56.4% in the test on SNB-75 CNS; 71.6% in the test with SNB-19 CNS; 52.8% with U251 CNS; 30.3% with PC-3 prostate. Also, the figures for the growth with SK-MEL-5 melanoma, in the test on LOX IMVI melanoma and in the test with SK-MEL-28 melanoma were 51.3%, 66.7% and 94.5%, respectively.

For `CC[C@]12C=CCN3CC[C@]4(C(=C(C(=O)OC)C1)Nc1cc(OC)c(OC(C)=O)cc14)[C@@H]32`, the growth in the test on HCT-15 colon was 21%; in the test on HT29 colon it was 0.643% (active); in the test on SNB-75 CNS it was 50.6%; with SNB-19 CNS, 32.2%; in the test with U251 CNS, 3.52% (active); in the test with PC-3 prostate it was 22.5%. Moreover, the results for the growth in the test with SK-MEL-5 melanoma and with LOX IMVI melanoma were -33.4% (active) and -24% (active), respectively.

For the compound `COc1ccc2c(c1)c(-c1nc(-c3c[nH]c4ncccc34)cs1)cn2CCN1CCOCC1`, the growth in the test on HCT-15 colon was 31.4%; in the test on HT29 colon, 45.8%; in the test with SNB-75 CNS, 49.7%; in the test with SNB-19 CNS it was 67%; with U251 CNS, 45.6%; in the test with PC-3 prostate, 34.1%. The growth in the test with SK-MEL-5 melanoma was 25.4%; with LOX IMVI melanoma it was 45.4%; in the test on SK-MEL-28 melanoma it was 68.4%.
